± gives the standard deviation.
tested on: MILI (PIWIL2) piRISC loaded with L1MC piRNA (26 nt); experiment: pre-steady-state target cleavage rate (min^-1); guide: L1MC piRNA 5'p-UAACUAAAUACUAUGCAAGCUGUAGG; MIWI and MILI are mouse PIWI proteins and EfPiwi is from a freshwater sponge; tags in brackets are library labels; higher = faster piRNA-guided slicing of the target; conditions: auxiliary factor: 500 nM mouse GTSF1
Outline: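 In this Cleave-'n-Seq assay, uncleaved targets were sequenced and normalised to depth and to weakly complementary targets. They came from a transcribed, DNA-blocked target RNA library […] mixed with 1 nM active affinity-purified piRISC carrying one synthetic guide, with or without 500 nM GTSF1 partner protein, in HEPES–potassium acetate buffer at 33 °C for 0–8 or 0–960 min. After three trials were pooled and k3 was capped at 0.0001 min^-1, the pre-steady-state cleavage rate was obtained from a burst-and-steady-state fit.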
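Note: 1 nM active piRISC with 0.1 nM target library at 33 °C single turnover.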

Row | Sequence | pre-steady-state target cleavage rate
1 | UCCUGCUACAGCUUGCUAAGUAUUUAGAAA | 0.0738 ± 0.017
2 | UCCUGGAACAGCUUGCAUAGUAUAAUCAAA | 0.0568 ± 0.016
3 | UCCUGCUACAGCUUGCAAUCUAUUUACAAA | 0.00954 ± 0.0044
4 | UCCUGGAUGUCCAUGCAUACUAUUUAGUUA | 0.0122 ± 0.0052
5 | UCCUGGAUGUCGUAGCAUAGUAUUUAGAUA | 0.0132 ± 0.0048
6 | UCCUGGAUCAGCUUGCAUUGAAUUUAGUUA | 0.0248 ± 0.0084
7 | UCCUGGAUGUCCUUGCUUAGUAUUUAGAUA | 0.0358 ± 0.0092
8 | UCCUGGAUCAGCUUGCAUACUAUUUUCAAA | 0.00818 ± 0.004
9 | UCCUGGAACAGCUUGCAUAGAAAUUAGUUA | 0.0351 ± 0.0085
10 | UCCUGGUACAGCUUGCAUAGUAUUUUGUAA | 0.03 ± 0.0099
11 | UCCUGGAUGUGCAACCAUAGUAUUUAGUUA | 0.0128 ± 0.0042
12 | UCCUGGUACAGCUUGCUUAGUAUUUUGUUA | 0.0736 ± 0.021
13 | UCCUGGUACAGCAUGCAUAGAAUUUAGUUA | 0.197 ± 0.07
14 | UCCUGGUACAGCUUGCAUAGUAUUUACUUA | 0.103 ± 0.025
15 | UCCUGGAUCAGCUUGCAUAGUAUAAAGAAA | 0.0366 ± 0.01
16 | UCCUGGAUGUCCUUGCAUAGUUAUUAGUUA | 0.00901 ± 0.004
17 | UCCUGGAUGUCGAACCAUUGUAUAUAGUUA | < 0.0001
18 | UCCUGGAUGUCGAAGCAUAGUAUUUAGGUA | 0.00926 ± 0.0047

Row | Sequence | pre-steady-state target cleavage rate
19 | UCCUGGAUGUGCUUGCAUAGUAUAUAGUAA | 0.0253 ± 0.0079
20 | UCCUGGAUGACGUUGCAUAGUAUUUAGAAA | 0.0501 ± 0.014
21 | UCCUGGUACAGCUUGGAUACUAUUUAGUUA | 0.153 ± 0.059
22 | UCCUGCUACAGCUUGCAUAGAUAUUAGUUA | 0.0176 ± 0.0073
23 | UCCUGGUUCAGCUUGCAUAGUAUUUUCAAA | 0.0427 ± 0.016
24 | UCCUGGAUGUCGAAGCAUAGUACUUAGUUA | 0.00746 ± 0.0031
25 | UCCUGGAUGUCCUUGCAUAGUAUUUUCUAA | 0.0134 ± 0.0068
26 | UCCUGGUACAGCUUGCAAAGAAUUUAGUUA | 0.00951 ± 0.0059
27 | UCCUCCUACAGCUUGGUUAGUAUUUUCAAA | 0.0137 ± 0.007
28 | UCCUCCUACAGCUUGCAUAGAUUUUUCAAA | 0.0441 ± 0.013
29 | UCCUGGAUGUGCUUCGAUAGUAUUUAGUUA | 0.0415 ± 0.0078
30 | UCCUGGAACAGCUAGCAUAGUAUUUACUUA | 0.0669 ± 0.016
31 | UCCUGGAUGUCGUUGCAUAGUAAUAAGUUA | 0.0113 ± 0.004
32 | UCCUGGAACAGCUUGCAUAGAAUUAAGUUA | 0.051 ± 0.014
33 | UCCUGGAUCAGCUUGCAUAGCUAUUUAGUUA | 0.00402 ± 0.004
34 | UCCUGGUACAGCUUGCAUAGUUUUAGUUA | 0.00982 ± 0.0052
35 | UCCUGGAACAGCUUGCUUAGUAUUUUCAAA | 0.0287 ± 0.011
36 | UCCUGGAUGUCGUUGCAUAGUAUUCAGUUA | 0.0553 ± 0.018

same assay, conditions: auxiliary factor: none (no GTSF1)

Row | Sequence | pre-steady-state target cleavage rate
37 | UCCUGGAUGUCGAACCAUUCUAUUUAGUUA | < 0.0001
38 | UCCUGGAUGUCGAACGUAUGUAUUUAGUA | < 0.0001
39 | UCCUGGUACAGCUUGCAUACAAUUUAGUUA | 0.00451 ± 0.0027
40 | UCCUGGAUGUCGAACGAUAGUAUUUACAUA | < 0.0001

Reference: the supplement of paper PMC10338343
